Assay [1] is described as follows: inhibitors of TNFa-induced NFkB p65 translocation, primary screen, imaging, HUVEC, MLSMR starter and 10KST1 sets (AID 438;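 active = inhibition above 20% together with a positive visual image hit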;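 also: compound added about 3h40 before a 20 min TNFalpha stimulation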;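 as to inhibition: signal is the nuclear over cytoplasmic p65 intensity ratio per well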). Conditions: HUVEC TNFa-induced p65 nuclear translocation; cell count: measured here: nuclei count (cytotoxicity indicator), at 2.08 µM; inhibition: at 2 µM, stronger effect = higher value, 0% TNFa-plus-vehicle, 100% no-TNFa wells.
Assay [2] is described as follows: reduction of polyQ htt aggregates in cells – imaging, exon1htt(103Q)mCFP cells, high-content imaging, primary screen (AID 483;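 active = visual image review flags a hit and inhibition of aggregation exceeds 20%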;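 also: compound exposure lasted 3 days before fixation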;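 as to nuclei count: percent of the per-plate median nuclei count of sample wells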). As to conditions: exon1htt(103Q)mCFP cell line, aggregate imaging, at 2 µM; inhibition of aggregation: stronger effect = higher value; nuclei count: measured here: cell count, toxicity.
Assay [3] can be described thus: endothelial E-selectin expression blockers – imaging, HUVEC, immunofluorescence, MLSMR starter and 10KST1 sets, primary screen (AID 487).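 As to inhibition: signal is fraction of cell area covered by stained E-selectin grains.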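 As to nuclei count: 100% = median nuclei count of all wells on the same plate.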 As to conditions: HUVEC TNFalpha-induced E-selectin immunofluorescence imaging, at 2 µM; inhibition: stronger effect = higher value; nuclei count: measured here: cell number, toxicity.
In assay [4] the target is Voltage-gated potassium channel subunit beta-2 (Rattus norvegicus) (UniProt P62483). Description: inhibitors of rat Kvbeta2 reductase activity – biochemical, NADPH fluorescence, primary screen (AID 622;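 active = fluorescence slope higher than the sample average by over 3 SD, cut at about -0.22 in these data, passing the limit was not always enough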;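 also: slope of raw intensity against log time taken from 70 to 1610 s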). Conditions: recombinant KvBeta, 4-cyanobenzaldehyde reduction, at 10 µM, stronger effect = higher value.
Voltage-gated potassium channel subunit beta-2 (Rattus norvegicus), sequence (P62483 whole entry, looked up): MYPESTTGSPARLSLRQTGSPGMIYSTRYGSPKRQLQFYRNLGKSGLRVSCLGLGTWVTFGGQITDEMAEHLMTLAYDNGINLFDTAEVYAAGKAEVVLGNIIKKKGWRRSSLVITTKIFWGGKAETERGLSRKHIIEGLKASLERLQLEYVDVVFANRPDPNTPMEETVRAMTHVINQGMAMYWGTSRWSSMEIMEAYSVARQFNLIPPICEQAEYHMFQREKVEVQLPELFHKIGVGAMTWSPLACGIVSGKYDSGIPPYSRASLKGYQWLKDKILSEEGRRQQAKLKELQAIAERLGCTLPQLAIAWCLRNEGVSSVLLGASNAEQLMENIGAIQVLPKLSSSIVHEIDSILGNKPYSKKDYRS
The target is the same in assay [5]. Description: enhancers of rat Kvbeta2 NADPH turnover – biochemical, NADPH fluorescence, primary screen (AID 623;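 active = NADPH fluorescence slope more negative than the mean of all samples by about 3 SD, 99.7% confidence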;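 also: fluorescence intensity change per second fitted from 20 to 320 s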). As to conditions: Recombinant KvBeta, NADPH fluorescence decrease slope, 10 min; at 10 µM; stronger effect = lower value.
The target in assay [6] is Alpha-2C adrenergic receptor (Homo sapiens) (UniProt P18825). In words: compounds altering alpha2C-coupled GIRK flux – cell-based, HEK293 alpha2C/GIRK1/2, thallium flux, primary screen (AID 624;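 active = fluorescence slope after compound addition differing from the mean of all screened samples at 99.7% confidence, in either direction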;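 also: slope of fluorescence ratio to pre-addition baseline per second over 15 to 24 s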). As to conditions: thallium flux BTC fluorescence, at 10 µM, actives lie on both sides.
Alpha-2C adrenergic receptor (Homo sapiens), sequence (P18825 whole entry, looked up): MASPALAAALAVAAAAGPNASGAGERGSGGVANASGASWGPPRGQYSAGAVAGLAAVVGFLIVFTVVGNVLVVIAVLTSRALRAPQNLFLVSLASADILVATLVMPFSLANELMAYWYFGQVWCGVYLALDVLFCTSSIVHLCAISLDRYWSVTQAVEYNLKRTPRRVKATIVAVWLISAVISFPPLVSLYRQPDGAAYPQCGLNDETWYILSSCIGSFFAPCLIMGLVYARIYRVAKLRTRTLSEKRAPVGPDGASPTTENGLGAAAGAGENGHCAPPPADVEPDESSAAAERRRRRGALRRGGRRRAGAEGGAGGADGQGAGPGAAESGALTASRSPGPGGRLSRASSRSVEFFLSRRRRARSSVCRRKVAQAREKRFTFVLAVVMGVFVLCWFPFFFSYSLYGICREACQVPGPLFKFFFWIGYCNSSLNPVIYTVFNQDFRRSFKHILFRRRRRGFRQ
Assay [7] is described as follows: blockers of RIG-like receptor reporter activation – cell-based, Sendai virus stimulus, luciferase, 10K MLSCN set, TLR/RLR signaling modifier project, primary screen (AID 602276;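 active = inhibition at or above 50% at 10 µM; inactive = inhibition below 50%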;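 also: firefly luciferase from ISG56 promoter only with Renilla not read in this screen; 0% = Sendai virus plus DMSO and 100% = medium plus DMSO without virus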). As to conditions: HEK293 RL24 IRF3 luciferase reporter, at 10 µM, stronger effect = higher value. (In general: In a reporter assay the amount or activity of a reporter protein is the signal.)
Assay [8] is described as follows: TLR3 IRF3 reporter activation blockers – cell-based, poly I:C stimulus, luciferase, 10K MLSCN set, primary screen (AID 602277;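 active = inhibition of the reporter signal at or above 50%; inactive = inhibition below 50%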). Conditions: HEK293-TLR3 RL24 IRF3 luciferase reporter, at 10 µM, stronger effect = higher value.

Activity calls are given as the source filed them.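 The calls were made as follows, unless noted: active = visually confirmed hit in the image check and inhibition above 20%; inconclusive = visually confirmed hit but inhibition not above 20%; inactive = no visual hit in the image check.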

For orientation: inhibition means the drop in the measured response relative to a control, in per cent. Regarding `Cc1nc2cc(Cl)ccc2n1CCO`, the cell count in assay [1] amounted to 404. In addition, the inhibition in assay [1] is 6.1% (inactive); in assay [3], 15.4% (inactive); in assay [7], 17% (inactive); in assay [8], 21.6% (inactive). Also, the inhibition of aggregation in assay [2] is -6.3% (inactive). Further, the nuclei count is 104% in assay [2] and 115% in assay [3]. Also, in assay [4], the fluorescence slope was -0.565 (inactive). In assay [5], the NADPH fluorescence slope is -1.6e-05 (inactive). In addition, the slope in assay [6] was 0.00492 (inactive).

For the compound `CCOC(=O)C1CCN(C(=O)c2ccc(Cl)c(Cl)c2)CC1`, in assay [1], the cell count was 322. Also, the inhibition is 4.4% (inactive) in assay [1], -64.6% (inactive) in assay [3], -22.5% (inactive) in assay [7] and -5.49% (inactive) in assay [8]. In addition, the inhibition of aggregation in assay [2] is 7.9% (inactive). Further, the nuclei count in assay [2] amounted to 83.5%; in assay [3] it was 110%. Further, the fluorescence slope in assay [4] is -0.522 (inactive). The NADPH fluorescence slope in assay [5] is 1.1e-05 (inactive). The slope in assay [6] was 0.00596 (inactive).

As for `CC(C)c1ncc(C(O)c2cccc3ccccc23)n1C` (centres undefined), the cell count in assay [1] came out at 640. Further, the inhibition in assay [1] is -10.5% (inactive); in assay [3], -10.8% (inactive); in assay [7], -12.7% (inactive); in assay [8] it was -7.56% (inactive). Also, the inhibition of aggregation in assay [2] was 11.4% (inactive). Besides, the nuclei count in assay [2] was 75.8%; in assay [3], 123%. Besides, the fluorescence slope in assay [4] is -0.494 (inactive). Also, in assay [5], the NADPH fluorescence slope was -6.2e-05 (inactive). Also, in assay [6], the slope was 0.00406 (inactive).

Regarding `COc1ccc(Br)cc1S(=O)(=O)N1CC(C)OC(C)C1` (centres undefined), the cell count in assay [1] came out at 359. Also, the inhibition was 2.8% (inactive) in assay [1], -42.7% (inactive) in assay [3], -2.27% (inactive) in assay [7] and 9.82% (inactive) in assay [8]. Besides, the inhibition of aggregation in assay [2] was -12.3% (inactive). The nuclei count in assay [2] worked out at 94%; in assay [3], 104%. Besides, in assay [4], the fluorescence slope is -0.429 (inactive). Further, the NADPH fluorescence slope in assay [5] was 3.8e-05 (inactive). Also, the slope in assay [6] was 0.0065 (inactive).

Take `Cn1c(=O)c2c(nc(CN3CCOCC3)n2CC(O)CO)n(C)c1=O` (centres undefined): the cell count in assay [1] came out at 474. Also, the inhibition in assay [1] was 44.4% (active); in assay [3], 10.6% (inactive); in assay [7], 14.2% (inactive); in assay [8], 23.9% (inactive). Further, in assay [2], the inhibition of aggregation is 19.2% (inactive). Moreover, the values for the nuclei count in assay [2] and in assay [3] were 103% and 110%, respectively. Besides, the fluorescence slope in assay [4] was -0.427 (inactive). In addition, the NADPH fluorescence slope in assay [5] is -2.2e-05 (inactive). Besides, the slope in assay [6] is 0.00587 (inactive).

As for `CCOC(=O)Cn1c(CN(C)Cc2ccccc2)nc2c1c(=O)n(C)c(=O)n2C`, the cell count in assay [1] amounted to 241. Besides, the inhibition in assay [1] was 6.8% (inactive); in assay [3] it was 26.4% (inactive); in assay [7] it was 13.2% (inactive); in assay [8] it was 10.8% (inactive). Further, the inhibition of aggregation in assay [2] was 6.2% (inactive). For the same compound, the results for the nuclei count in assay [2] and in assay [3] were 92.6% and 94.7%, respectively. In addition, in assay [4], the fluorescence slope was -0.278 (inactive). For the same compound, in assay [5], the NADPH fluorescence slope is -3.7e-05 (inactive). The slope in assay [6] is 0.00521 (inactive).

Take `CC(C)CN(CC(C)C)C(=O)CS(=O)(=O)Cc1ccccc1`: the cell count in assay [1] was determined as 334. Also, the inhibition in assay [1] was -1.2% (inactive); in assay [3] it was -51.3% (inactive); in assay [7], 6.49% (inactive); in assay [8], 16.4% (inactive). In assay [2], the inhibition of aggregation is -5.8% (inactive). Moreover, the nuclei count is 98.4% in assay [2] and 116% in assay [3]. Besides, the fluorescence slope in assay [4] is -0.492 (inactive). In addition, the NADPH fluorescence slope in assay [5] is -6.4e-05 (inactive). Moreover, the slope in assay [6] is 0.00578 (inactive).

As to `CN(C)c1ccc(CNCCC2(O)CCOC(C)(C)C2)cc1` (centres undefined), the cell count in assay [1] came out at 495. Besides, the inhibition was -1.4% (inactive) in assay [1], -25% (inactive) in assay [3], 0.927% (inactive) in assay [7] and 28.2% (inactive) in assay [8]. In assay [2], the inhibition of aggregation was 3.5% (inactive). Further, the nuclei count in assay [2] came out at 89.5%; in assay [3], 114%. Further, the fluorescence slope in assay [4] was -0.472 (inactive). Also, in assay [5], the NADPH fluorescence slope is -4.7e-06 (inactive). In addition, in assay [6], the slope was 0.00622 (inactive).

As for `CCCN(CC1CC1)C(=O)Nc1ccccc1C`, in assay [1], the cell count amounted to 693. Also, the inhibition in assay [1] was -11.6% (inactive); in assay [3], -32.9% (inactive); in assay [7], -4.1% (inactive); in assay [8] it was -19% (inactive). In addition, the inhibition of aggregation in assay [2] is 9.8% (inactive). The nuclei count worked out at 101% in assay [2] and 103% in assay [3]. Further, the fluorescence slope in assay [4] was -0.529 (inactive). Further, in assay [5], the NADPH fluorescence slope is 3.7e-05 (inactive). Besides, in assay [6], the slope was 0.00657 (inactive).

`CCOc1cc2[nH]c(=O)n(CCC(=O)NCCc3ccc(OC)c(OC)c3)c(=O)c2cc1OCC`: in assay [1], the cell count came out at 313. The inhibition in assay [1] is -2.1% (inactive); in assay [3] it was -19.2% (inactive); in assay [7] it was 8.69% (inactive); in assay [8], 16.7% (inactive). Also, in assay [2], the inhibition of aggregation is -0.3% (inactive). Moreover, the nuclei count in assay [2] turned out to be 103%; in assay [3] it was 122%. In addition, the fluorescence slope in assay [4] was -0.514 (inactive). In addition, the NADPH fluorescence slope in assay [5] was 2.8e-05 (inactive). Besides, in assay [6], the slope was 0.00653 (inactive).

As for `Cc1ccccc1-c1nc(Cc2ccccc2)no1`, the cell count in assay [1] came to 434. The inhibition was -9.1% (inactive) in assay [1], 31.1% (inactive) in assay [3], -43.9% (inactive) in assay [7] and -184% (inactive) in assay [8]. The inhibition of aggregation in assay [2] was 12.9% (inactive). For the same compound, the nuclei count stood at 87.9% in assay [2] and 93.2% in assay [3]. Further, in assay [4], the fluorescence slope is -0.341 (inactive). Moreover, in assay [5], the NADPH fluorescence slope was -3.8e-05 (inactive). Further, the slope in assay [6] was 0.00721 (inactive).

On to `O=C(NC1CC1)C1CCN(c2ccc(S(=O)(=O)N3CCOCC3)cc2)CC1`, for which, in assay [1], the cell count amounted to 735. The inhibition in assay [1] was -4.1% (inactive); in assay [3], -14.8% (inactive); in assay [7] it was -7.23% (inactive); in assay [8], 20.7% (inactive). In assay [2], the inhibition of aggregation is -4.3% (inactive). Further, the values for the nuclei count in assay [2] and in assay [3] were 110% and 101%, respectively. In addition, the fluorescence slope in assay [4] is -0.476 (inactive). For the same compound, in assay [5], the NADPH fluorescence slope was -5e-06 (inactive). In addition, the slope in assay [6] is 0.00268 (inactive).

For `O=C(Cn1cnc2c(nnn2Cc2ccccc2)c1=O)c1ccc(Cl)cc1`, the cell count in assay [1] was found to be 561. Moreover, the inhibition in assay [1] is 8.2% (inactive); in assay [3], -22% (inactive); in assay [7] it was 11.9% (inactive); in assay [8], 21.3% (inactive). Further, in assay [2], the inhibition of aggregation is -6.2% (inactive). The nuclei count in assay [2] was 86.3%; in assay [3], 108%. Besides, in assay [4], the fluorescence slope was -0.591 (inactive). In assay [5], the NADPH fluorescence slope was -4.2e-06 (inactive). The slope in assay [6] is 0.00679 (inactive).

With `Cc1ccc(SCC(=O)NCCN2C(=O)CSC2=O)c(C)c1`, the cell count in assay [1] was found to be 323. Also, the inhibition in assay [1] is 22.6% (inactive); in assay [3], -98.3% (inactive); in assay [7], 0.863% (inactive); in assay [8] it was 35.6% (inactive). Also, in assay [2], the inhibition of aggregation was -4.2% (inactive). The nuclei count in assay [2] was determined as 93.3%; in assay [3] it was 115%. The fluorescence slope in assay [4] is -0.422 (inactive). The NADPH fluorescence slope in assay [5] is -2.5e-05 (inactive). The slope in assay [6] was 0.00367 (inactive).

The values are drawn from PubChem BioAssay.
